High-throughput results from PubChem.
HEK cytotox = kills HEK 293 cells; HEK 293 viability, ATP luminescence (CellTiter-Glo), 48-72 h; Potency, µM (highest dose often 115 µM), inactives show at the top dose activity change, negative = cytotoxicity, actives largely listed as inhibitors; 94,000 compounds, 6.6% hits; AID 1345083; further: nearly all actives have a fitted effect of over 60% in size
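HEK 293 cells at 250 cells/well were exposed to compounds by pintool transfer for 48 or 72 hr at 37 degree Celsius, 5% CO2. Viability was read as ATP-coupled luminescence with CellTiter-Glo after 10 min at room temperature.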
FLuc inh = Photinus pyralis luciferase inhibition. 76,000 compounds, 2.5% hits. P08659. Potency, µM (highest dose often 115 µM), usual class: inhibitors. purified P. pyralis luciferase, luminescence, biochemical; further: nearly all actives have a fitted effect of over 65% in size
Target sequence (P08659 whole entry, looked up): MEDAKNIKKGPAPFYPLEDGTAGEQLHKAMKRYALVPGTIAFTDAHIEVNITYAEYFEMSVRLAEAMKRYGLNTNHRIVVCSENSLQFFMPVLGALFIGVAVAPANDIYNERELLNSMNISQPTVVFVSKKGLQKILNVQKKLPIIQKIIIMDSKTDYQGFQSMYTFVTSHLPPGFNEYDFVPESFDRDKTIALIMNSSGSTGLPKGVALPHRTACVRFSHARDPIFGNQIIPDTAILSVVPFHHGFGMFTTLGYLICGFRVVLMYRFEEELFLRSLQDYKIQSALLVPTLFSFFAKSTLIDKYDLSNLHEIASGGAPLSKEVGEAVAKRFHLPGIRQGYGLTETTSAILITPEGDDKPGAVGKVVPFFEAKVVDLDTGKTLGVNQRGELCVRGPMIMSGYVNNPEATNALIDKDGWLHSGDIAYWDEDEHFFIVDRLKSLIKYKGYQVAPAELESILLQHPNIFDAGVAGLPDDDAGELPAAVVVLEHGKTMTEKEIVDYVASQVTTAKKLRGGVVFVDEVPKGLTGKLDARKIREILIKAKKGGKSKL
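FLuc 10nM, D-luciferin 10uM, ATP 10uM, Mg acetate 10mM, Tris acetate pH 7.5, Tween/BSA; cpd qHTS; enzyme added last; CCD luminescence.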
NPR1 antag = human Npr1 receptor antagonism; AID 1347048; HEK293 hNpr1 GloSensor cGMP, ANP-stimulated luminescence; Potency, µM (doses to about 46.3 µM), inactives show top-dose activity change, negative = inhibition, hits mostly inhibitors; 76,000 compounds, 1.6% hits; P16066; calls by dose curve; further: nearly all actives have a fitted effect of over 60% in size
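Compound pre-incubated 30 min at room temperature on GloSensor-loaded HEK293 cells stably carrying hNpr1 and the pGS-40F cGMP biosensor. Stimulation uses hNppA at 0.1 nM final; luminescence is taken at baseline and 20 min post-agonist.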
3T3 cytotox = NIH 3T3 cell cytotoxicity; NIH 3T3 viability, CellTiter-Glo ATP luminescence, 48-72 h; Potency, µM (top dose mostly 96.7 µM), for inactives: top-dose activity change, negative = cytotoxicity, most hits filed as inhibitors; 94,000 compounds, 4.3% hits; AID 1345082; further: nearly all actives have a fitted effect of over 55% in size
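Mouse fibroblast NIH 3T3 cells, 400 per well, received compound via pintool and were incubated for 48 or 72 hr prior to CellTiter-Glo ATP luminescence measurement.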
The depositor's hits bear a star; i = inactive; ? = inconclusive; . = not tested or not shown; [ ] = dose if it differs, or a comment. The list is not random: actives were taken first. Their share in the collection is about 11%. Unless noted, the call rests on the fitted dose curve; in most records, active means well fitted curve in the direction sought with a large enough effect; inconclusive means small, poorly fitted or top-dose-only effect, or another doubt; inactive means no such curve, though single readings can be large; an effect the other way counts as inactive or inconclusive. On the % scale 0 is the no-effect control and ±100 the full control effect; potency means the concentration at half of the fitted maximal effect.

SMILES	HEK cytotox	FLuc inh	NPR1 antag	3T3 cytotox
CN(C)C(=O)C1CCCN(c2ccnc3ccnn23)C1 (centres undefined)	-10%[172 µM]	.	.	-28%[138 µM]
COc1cccc(-c2noc(NCc3cccc(Cl)c3)n2)c1OC	79µM*	i	-5%	?
Cc1ccc(-c2cc3c(=O)n(CCNC(=O)Cc4ccc(Cl)cc4)ccn3n2)cc1C	-26%	i	0%	-12%
CCOc1ccc(C(=O)NC2CCN(c3cnn(CCOC)c(=O)c3)CC2)cc1	-23%	i	-14%	-21%
CCN1C[C@H]2COc3ccccc3[C@H]2N(C(=O)c2ccc(F)cc2)CCC1=O	-4%	.	.	?
CC(C)C(=O)N1CCC2(CC1)OC(=O)N(Cc1ccccc1C#N)C2(C)c1ccccc1 (centres undefined)	-9%[172 µM]	i	-3%[70.6 µM]	?
CC(C)CNc1ccc2c(n1)C(C)(C(=O)NC(C)C)CN(Cc1ccccc1)C2 (centres undefined)	63µM*	i	?	35µM*
Cc1nn2c(c1-c1ccnn1C(C)C)N(Cc1ccc(O)cc1)CCC2	?	i	-7%[70.6 µM]	?
CCN(CCN(C)C)C(=O)c1ccc2c(c1)C(O)CCCCCN2CCOC (centres undefined)	?	i	6%	-8%
CCN1CCN(C(=O)c2cc(-c3ccccc3C(F)(F)F)nc3c2cnn3C)CC1	i	.	.	-8%
CN(Cc1cccc(C(F)(F)F)c1)Cc1ccccc1OCC(=O)O	-2%	i	2%	-14%
COC(CNc1nc(-c2ccccn2)nc2c1c(C)nn2C)c1cccs1 (centres undefined)	32µM*	i	1%	25µM*
Cn1cc(-c2nc(N3CCOCC3)cc3c2CN(CC2CC2)C3=O)cn1	-17%[172 µM]	i	6%[70.6 µM]	10µM*
COc1ccc(C(=O)N2CCCC(n3c(C)cnc3C3CCC3)C2)cc1 (centres undefined)	?	.	.	-27%
CCOc1ccccc1C(=O)NC1CCCN(c2cc(-c3ccc(Cl)cc3)[nH]n2)C1 (centres undefined)	20µM*	?	-16%	16µM*
COC[C@@H]1CN(C(=O)c2cc3ccccc3[nH]2)C[C@H]1c1ccccn1	?	i	2%	-9%
COc1cccc(-c2ccc(CN3CCCC(N[S+](=O)([O-])c4c(C)noc4C)C3)cc2)c1 (centres undefined)	?	.	.	45µM*
O=[S+]([O-])(NC1CCN(Cc2cccc(-c3ccc(F)c(F)c3)c2)CC1)c1ccccc1	28µM*	.	.	20µM*
CN(C)C(=O)c1ccc(OC2CCN(C(=O)c3ccc(Cl)cc3)CC2)nc1	?	i	-17%	40µM*
Cc1ccc(-c2cc(N3CCCN(C(=O)c4cccc(N(C)C)c4)CC3)n[nH]2)cc1C	?	?	?	40µM*
O=C(c1cc(COc2c(F)cccc2F)on1)N1CCCCC1CCc1ccccc1 (centres undefined)	-16%	i	-5%	-25%
Cc1nn(-c2ccccc2)c2c1C(C1CC1)N(C1CCN(C(=O)c3ccccc3)C1)C2=O (centres undefined)	?	.	.	14µM*
C#CCNC(=O)c1cc(-c2cccc(C(F)(F)F)c2)c2nncn2n1	10µM*	.	.	?
Cc1ccc(NC(=O)Cn2c(-c3ccc(Cl)cc3)nc(C)c(CCO)c2=O)cc1	32µM*	i	-2%	?
COCCNC(=O)N1CCC(OC2CCN(Cc3ccccc3)CC2)CC1	0%	i	2%	-6%
O=C1CCN(S(=O)(=O)c2ccccc2)CCCC(C(=O)NCCc2c[nH]c3ccccc23)CCN1 (centres undefined)	-37%	i	0%	-23%
COc1cccc(N2CC(C(=O)N3CCC(C(=O)NCCc4ccc(F)cc4)C3)NC2=O)c1 (centres undefined)	0%	i	-10%	-12%
O=C(NC1CCCC1)C1CCCCN1Cc1ccc(-c2ccsc2)cc1 (centres undefined)	25µM*	.	.	?
CC(C)c1noc(-c2cn(C3CCN(C(=O)c4cccc5[nH]ccc45)C3)nn2)n1 (centres undefined)	?	i	-1%	?
COc1ccc(Nc2ccnc(N3CCC(C(=O)N4CCOCC4)CC3)n2)cc1	-30%	.	.	-25%
